Experimental data taken from PubChem BioAssay AID488789 (Broad Institute, 2010).
Entries with a potency or affinity are not part of this list. Records with an inconclusive call do not appear.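 How the source made its calls: active means samples whose fitted half-maximal inhibition concentration is no more than ten times the top valid dose tested; inconclusive means flat response between -70 and -30, or invalid curve fit; inactive means flat within 30 of zero, potency above limit, or signal rising.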

biological target: Trypsin (Sus scrofa) (UniProt P00761); assay: trypsin protease activity blockade – biochemical, quenched peptide fluorescence, cherry-pick, selectivity assay for Rce1 protease inhibitor project, dose response (AID 488789); conditions: porcine trypsin, quenched peptide cleavage fluorescence; series mostly up to 10 µM; activity change, negative = inhibition: at the top concentration
Sequence (P00761 whole entry, looked up): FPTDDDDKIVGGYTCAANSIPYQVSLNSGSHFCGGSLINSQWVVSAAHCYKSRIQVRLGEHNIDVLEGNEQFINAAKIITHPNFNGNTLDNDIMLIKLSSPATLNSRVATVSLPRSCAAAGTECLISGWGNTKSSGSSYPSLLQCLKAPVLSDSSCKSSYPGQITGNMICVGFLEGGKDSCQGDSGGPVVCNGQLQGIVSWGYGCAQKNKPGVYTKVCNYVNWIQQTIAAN

Activity change, negative = inhibition, inactive:
c1ccc(Nc2cccc(Nc3ccccc3)n2)cc1 19.8%, Cc1ccc(C(=O)c2c3ccccc3[n+]([O-])n2CCO)cc1 -5.98%, CN(C)S(=O)(=O)c1ccc(NC(=O)/C=C/c2ccccc2Cl)cc1 2.22%, COC(C/C=C\C(=O)[C@H](C)OCc1ccccc1)OC 18.9%, COc1cc(-c2nc3ccccn3c2/N=C/c2cccc(OC)c2O)ccc1O 1.16%, CC1CCN(Cc2c(C(=O)N/N=C/c3cccc(C(F)(F)F)c3)nnn2-c2nonc2N)CC1 4.51%, CN1CCN(C(=S)NC(=O)c2ccccc2Cl)CC1 2.37%, N=c1c(C(=O)NCc2ccc(F)cc2)cc2c(=O)n3ccccc3nc2n1Cc1cccnc1 37.3%, COc1ccc(Br)cc1C(=O)Nc1cc(C)cc(C)c1 13.5%, Nc1nonc1-n1nnc(C(=O)N/N=C/c2ccoc2)c1CSc1ccccc1 1.11%, O=C1CN(S(=O)(=O)c2ccc([N+](=O)[O-])cc2)CC(=O)N1 10.3%, O=C(O)CCC(=O)c1ccc(-c2ccccc2)cc1 6.17%, Cc1ccccc1NS(=O)(=O)c1ccc(C(=O)NCC(c2ccccc2)N(C)C)cc1 (configuration not stated) 8.17%, CC(C)C(NC(=O)c1ccco1)C(=O)NCC(c1ccco1)N1CCCCC1 (configuration not stated) 7.33%, CC(=O)N(C)c1ccc(NC(=O)/C=C/c2ccccc2Cl)cc1 6.67%, CCC1(c2ccccc2)NC(=O)N(CC(=O)Nc2ccc3c(C)cc(=O)oc3c2)C1=O (configuration not stated) 9.62%, C/C(CC1(O)C(=O)Nc2ccccc21)=N\O (configuration not stated) 30.9%, COC(=O)C(Cc1ccccc1)OS(N)(=O)=O (configuration not stated) 18.6%, Cn1c(CN2CCOCC2)c(C#N)c2ccccc21 6.74%, O=C(c1cnc(Cl)c(Cl)c1)N1CCC(Cc2ccccc2)CC1 5.08%, O=C1CCCC(O)=C1N=Nc1ccc2ncsc2c1 3.04%, CCn1cc(/C=C(\NC(=O)c2ccccc2Cl)C(=O)N2CCOCC2)c2ccccc21 -4.21%, CCOc1ccc(N(CC(=O)NC2CC3CCC2C3)S(=O)(=O)c2ccccc2)cc1 (configuration not stated) -1.05%, Cc1cccc(NC(=O)C2(c3ccc([N+](=O)[O-])cc3)CCCC2)c1 6.69%, CC(NC(=O)/C(C#N)=C/c1ccc(Cl)c([N+](=O)[O-])c1)c1ccccc1 (configuration not stated) 1.97%, Cc1ccc(NS(=O)(=O)c2ccc(NC(=O)N3CCCCC3)cc2)cc1 -2.65%, COc1ccc(N2CCN(C(=O)c3cc(-c4cccs4)nc4ccccc34)CC2)cc1 -3.39%, O=C(CCNS(=O)(=O)c1ccc2[nH]c(=O)oc2c1)NCc1ccccc1 8.03%, COc1ccc(OCC(=O)NS(=O)(=O)c2ccc(Cl)cc2)cc1 16.6%, O=[N+]([O-])c1cc(S(=O)(=O)N2CCCC2)ccc1NN=C1CCCCC1 6.92%, COc1ccc(Cl)cc1C(=O)Nc1ccc2c(c1)OCO2 -2.45%, C[n+]1c2n(c3ccccc31)N=C(c1cc(C(C)(C)C)c(O)c(C(C)(C)C)c1)CS2 5.04%, N#CC(C#N)=C1NC(N)=C(C#N)C(c2ccccc2)=C1C#N -9.18%, Cc1cc(N)c2cc(NC(=O)/C=C/c3ccccc3Cl)ccc2n1 14.5%, CCC(=O)Nc1cc(-c2nn(CC(=O)N3CCCCC3)c(=O)c3ccccc23)ccc1N1CCOCC1 -2.62%, O=C(C[n+]1cc2ccccc2c2ccccc21)c1ccccc1 -8.51%, Cc1cc(NS(=O)(=O)c2ccccc2)c([N+](=O)[O-])cc1C -5.69%
